Screening data (PubChem BioAssay)
In the library only some 4.6% were active in any assay of this set; here they are far more common.
tim10-1 inh = growth inhibitors of tim10-1 mutant yeast; S. cerevisiae tim10-1 ts strain growth, BacTiter-Glo, 24 h; inhibition, % at 20 µM; 330,000 compounds, 2.2% hits;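 active means inhibition of at least 40%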;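 further: mutant grown at 25 °C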
PfHsp90 yeast 2 = growth inhibition of yeast expressing Plasmodium Hsp90; S. cerevisiae expressing PfHsp90, BacTiter-Glo ATP, 48 h; yeast lacking PDR1 and PDR3 efflux regulators; inhibition, % at 9.4 µM; 310,000 compounds, 0.32% hits; AID 504621;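 active means every replicate shows inhibition above about 80%, whatever the replicate mean, limit read from the data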
TIM10 inh = TIM10 yeast growth inhibition; S. cerevisiae TIM10 strain growth, BacTiter-Glo luminescence, 24 h; inhibition, % at 10 µM; 330,000 compounds, 1.4% hits; AID 463195;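 active means inhibition of 40% or more at the single tested concentration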;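 further: wild-type TIM10 isogenic control strain grown at permissive 25 °C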
SKKanGAS inh = SKKanGAS growth inhibition; 300,000 compounds, 1.3% hits; S. pyogenes SKKanGAS, kanamycin growth, BacTiter-Glo, 6 h; inhibition, % at 7.5 µM;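 active means mean replicate score, as percent of positive control median, at least 50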;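 further: strain carries kanamycin resistance gene driven by streptokinase promoter and grows in 40 µg/ml kanamycin; loss of luminescence reflects streptokinase promoter inhibition or plain growth inhibition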
V-ATPase pHluor = yeast V-ATPase proton transport regulation by pHLuorin. S. cerevisiae, pHLuorin cytosolic pH fluorescence. response, % at 10 µM. 350,000 compounds, 0.37% hits; in the data active means response mostly above about 7.3%, no sharp cut-off; inactive means mostly below about 5.4%; further: actives read high
tim23-1 inh = growth inhibitors of tim23-1 mutant yeast; inhibition, % at 20 µM; S. cerevisiae tim23-1 growth, BacTiter-Glo luminescence, 24 h; 330,000 compounds, 1.3% hits; AID 463212;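 active means growth inhibition of the mutant yeast at or above 50%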;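 further: temperature-sensitive mutant grown at 25 °C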
tim10-1 confirm = tim10-1 yeast growth inhibition, confirmed; shares compounds with tim10-1 inh; S. cerevisiae tim10-1 ts strain growth, BacTiter-Glo, 24 h; inhibition, % at 20 µM; 7,400 compounds, 56% hits; AID 463213;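 active means inhibition of yeast growth at or above a set limit in either of two repeat tests at 20 µM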;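 further: tim10-1 mutant grown at permissive 25 °C to find synthetic lethal compounds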
tim10 confirm = TIM10 yeast growth inhibition, confirmed; shares compounds with TIM10 inh; inhibition, % at 10 µM; AID 463215; 4,600 compounds, 63% hits; S. cerevisiae tim10 strain growth, BacTiter-Glo luminescence, 24 h;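 active means inhibition of yeast growth at or above a set limit in either of two replicates at 10 µM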; further: this counterscreen used the strain with wild-type TIM10
tim23-1 conf = confirmation of tim23-1 mutant yeast growth inhibitors. shares compounds with tim23-1 inh. S. cerevisiae tim23-1 growth, BacTiter-Glo luminescence, 24 h. inhibition, % at 20 µM. 4,400 compounds, 83% hits;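 active means inhibition above about 39% in either of two replicate wells at 20 µM, limit read from the data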;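 further: temperature-sensitive tim23-1 mutant grown at 25 °C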
Numbers stand for hits; n = inactive; u = inconclusive; x = no result shown.

SMILES	tim10-1 inh	PfHsp90 yeast 2	TIM10 inh	SKKanGAS inh	V-ATPase pHluor	tim23-1 inh	tim10-1 confirm	tim10 confirm	tim23-1 conf
COc1cc(-c2nc3ccccc3s2)ccc1O	50.2	n	49.3	n	n	51.8	53.4	48.0	54.9
Cc1cc(C)nc(N2C(=O)CC(Cc3ccc(Cl)cc3)C2=O)n1 (stereo not drawn)	n	n	n	n	n	n	x	x	x
O=C1NN=C2CCCCCCCCCCC12 (stereo not drawn)	x	x	x	x	n	x	x	x	x
O=C(CNC(=O)C1CCCCC1)NCc1ccco1	n	n	n	n	n	n	x	x	x
CC(C)Cn1c(N)c(C(=O)COC(=O)c2c(O)c(Cl)cc(Cl)c2Cl)c(=O)n(C)c1=O	41.8	n	n	x	n	50.9	n	x	57.5
N#C/C(=C\c1ccccc1[N+](=O)[O-])C(=O)NC1CCCCC1	75	n	72	n	n	76	84	83	73
c1ccc(-c2cccc(-c3ccccn3)n2)nc1	60.1	145.9	n	n	n	57.5	43.0	x	57.3
COc1ccc(C(=O)O/N=C(\N)c2ccc(OC)c(OC)c2)cc1	73	n	49	n	n	53	78	40	64
CC1(C)CC(=O)C(N=Nc2ccc(Br)cc2)=C(O)C1	n	x	n	n	n	n	x	x	x
COc1cc2cc(-c3ccc(O)cc3O)nc(C)c2cc1OC	40	n	46	n	n	51	32	43	55
COc1ccc2c(c1)C(=O)N1[C@H]3c4cc(C)ccc4OC[C@@H]3[C@H](c3ccccc3)[C@]1(C)C(=O)N2	n	n	n	x	n	n	x	x	x
S=C(NCc1ccco1)Nc1ccc(Cl)cc1	n	n	n	n	n	n	x	x	x
COc1ccc(C(=O)N2CCN(c3ccccc3Cl)CC2)cc1S(=O)(=O)NC1CC1	n	n	n	x	n	n	x	x	x
O=[N+]([O-])c1ccc(-c2nc(Nc3cccc(O)c3)c3ccccc3n2)cc1	n	n	n	u	n	n	x	x	x
CC(C)[C@H](NC(=O)c1cc2cc(Cl)ccc2n1C)C(=O)N[C@@H](C(=O)O)c1ccccc1	n	n	n	n	n	n	x	x	x
Cc1cccc(NC(=O)c2ccc([N+](=O)[O-])o2)c1C	62.2	n	55.7	n	n	50.1	60.8	41.7	39.4
COc1ccc2oc(/C=C/N(C)C)c(C(=O)c3ccc(Cl)cc3)c2c1	45	112	n	n	n	50	n	x	51
Cn1ncc(Cl)c1C(=O)N1CCN(c2ccc(Cl)c(Cl)c2)CC1	41.2	n	n	n	n	50.2	n	x	41.5
CCCC(c1nnnn1Cc1cccs1)N1CCN(C)CC1 (stereo not drawn)	n	n	n	n	n	n	x	x	x
Cc1nc(-c2ccc(NC(=O)c3ccco3)cc2)cs1	51	n	43	n	n	68	n	50	67
COc1cc2sc3ccc(C#CC4(O)CCCCC4)cc3c(=O)c2cc1OC	n	n	n	n	n	n	x	x	x
O=C(N/C(=C\c1ccc([N+](=O)[O-])cc1)C(=O)N1CCCCC1)c1ccccc1Br	n	n	n	n	n	n	x	x	x
Oc1c(C2=NCCNC(C(F)(F)F)=C2)ccc2ccccc12	48.4	n	43.6	n	n	58.6	n	42.8	70.9
CCN(C(=O)Cc1c(C(=O)O)n(CC)c2ccccc12)c1cccc(C(F)(F)F)c1	n	n	n	n	n	n	x	x	x
COc1ccc(NCc2nc3ccccc3n2CCOc2ccccc2)cc1	49	n	n	n	n	77	40	x	81
SMILES	tim10-1 inh	PfHsp90 yeast 2	TIM10 inh	SKKanGAS inh	V-ATPase pHluor	tim23-1 inh	tim10-1 confirm	tim10 confirm	tim23-1 conf
COC1=CC(=O)[C@@]2([C@@H]1O)[C@@H](Cl)C[C@]13C(OC)=C(OC)C(=O)C[C@]21CCN3C	n	n	n	x	n	n	x	x	x
CC(/C=N/n1c(-c2ccccc2)n[nH]c1=S)=C\c1ccco1	42	n	44	n	n	n	n	41	x
Cc1cc(=O)[nH]c2sc(C(=O)N3c4ccccc4CC3C)c(N)c12 (stereo not drawn)	n	x	n	x	n	n	x	x	x
COc1ccccc1/C=C/C(=O)c1cc(Br)ccc1OC(=O)c1ccco1	50	n	42	n	n	n	42	n	x
CN(C)c1nc(N(C)C)nc(N2CCCCC2)n1	n	n	n	n	n	n	x	x	x
O=C(Nc1ccccc1N1CCCC1)c1ccc([N+](=O)[O-])o1	65.0	n	52.5	n	n	66.2	54.8	44.7	66.2
Cc1ccc(C(=O)N/C(=C\c2cccc([N+](=O)[O-])c2)C(=O)NC(Cc2ccccc2)C(=O)O)cc1 (stereo not drawn)	n	n	n	n	n	n	x	x	x
O=C(Nc1ccc(N2CCCCC2)cc1)c1ccc([N+](=O)[O-])o1	59.4	n	45.2	n	n	73.9	47.3	38.0	69.7
Nc1cccc2c1C(=O)N(C(=O)/C=C/c1ccc(F)cc1)C2=O	58.8	n	49.3	n	n	74.2	60.8	47.0	86.1
CCN(CC(=O)NCc1cccs1)C(=O)CCC(=O)c1ccc(F)cc1	n	n	n	n	n	n	x	x	x
Cc1ccc(/C(N)=N/OC(=O)CCc2ccccc2)cc1	45.9	n	55.4	n	n	75.3	48.6	59.8	60.9
COc1ccc(N/C(C)=C/C(=O)c2ccccc2)cc1	n	n	n	n	n	n	x	x	x
NC(=O)CSc1oc(-c2ccco2)nc1S(=O)(=O)c1ccc(F)cc1	n	n	n	n	n	n	x	x	x
CCn1ncc([N+](=O)[O-])c1C(=O)Nc1nc2cccc(C)c2s1	47	n	n	n	n	51	n	x	50
N/C(Cc1ccc([N+](=O)[O-])cc1)=N\OC(=O)COc1cccc2ccccc12	64.4	n	75.6	n	n	59.5	73.2	72.4	91.0
CCc1nnc(NC(=O)c2ccc(S(=O)(=O)N(C)Cc3ccccc3)cc2)o1	n	n	n	u	n	n	x	x	x
O=[N+]([O-])c1ccc(Sc2ncccn2)c([N+](=O)[O-])c1	42.0	n	n	n	n	53.3	50.2	x	40.5
Cc1nn(C)c(C(=O)Sc2cccc(Cl)c2)c1[N+](=O)[O-]	46.5	n	n	n	n	61.3	65.1	x	83.8
COc1ccccc1C(=O)NC(=O)CSc1nc(C)cs1	n	n	n	n	n	n	x	x	x
